Assay outcomes as filed in PubChem.
C diff HTS – C. difficile growth inhibitors, primary screen, HTS; Clostridium difficile clinical isolate growth, OD600, 24 h; stronger effect = lower value; growth activity, negative = inhibition, % at 16 µg/mL (by protocol); hit rate 0.25% among 86,000; AID 1259249, 2017;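 active = mean growth activity at or below -80% and every replicate also at or below -80%; inconclusive = mean at or below -80% but some replicate above -80%; inactive = mean growth activity above -80%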;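 also: 0% = DMSO wells and -100% = levofloxacin 16 µg/mL wells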
T cruzi growth-1 – T. cruzi intracellular proliferation inhibitors, primary screen, cell-based, beta-gal Tulahuen parasites, NIH3T3 host, luminescence | hit rate 5.9% among 77,000 | AID 624255, 2012 | T. cruzi beta-gal in NIH3T3, GalScreen luminescence, 90 h | inhibition, % at 8.34 µM;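 active = mean inhibition above about 93%, with at least 55% of replicates each passing it, limit read from the data, passing the limit was not always enough; inconclusive = only one of those two conditions holds; inactive = neither condition holds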
Pf Dd2 growth – P. falciparum Dd2 growth inhibitors, primary screen, SYBR Green fluorescence, single dose replicates; AID 1159554, 2015; hit rate 2.3% among 94,000; activity change, % at 10 µM; 72 h; stronger effect = lower value; in the data active = activity change below about -80%; inconclusive = no clear call, values can overlap the other calls
T cruzi growth-2 – T. cruzi intracellular proliferation inhibitors, confirmation, cell-based, NIH3T3 host, beta-gal parasite, luminescence, cherry-pick. shares compounds with T cruzi growth-1. hit rate 72% among 5,600. T. cruzi beta-gal in NIH3T3, GalScreen luminescence, 90 h. inhibition, % at 8.35 µM;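 active = mean replicate inhibition above about 95% and at least 55% of replicates individually reaching it, limit read from the data; inconclusive = only one of the two criteria is met; inactive = neither criterion is met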
T cruzi growth-3 – inhibitors of intracellular T. cruzi replication, confirmation, NIH3T3 host cells, beta-gal parasites, cherry-pick, set 2; shares compounds with T cruzi growth-1; T. cruzi beta-gal in NIH3T3, GalScreen luminescence, 90 h; inhibition, % at 2.09 µM; hit rate 21% among 5,600; AID 651740, 2012;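 active = mean inhibition above about 95%, with at least 55% of replicates also reaching it, limit read from the data; inconclusive = meets just one of the two conditions; inactive = meets neither condition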;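 also: plate controls were neutral control median for no effect and positive control median for full effect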
3T3 cytotox – cytotoxicity in mouse NIH/3T3 fibroblasts, confirmation, cytotoxicity control for T. cruzi proliferation inhibitor project, cell-based, cherry-pick, single point | NIH/3T3 viability, CellTiter-Glo ATP luminescence, 90 h | shares compounds with T cruzi growth-1 | cytotoxicity (signal decrease), % at 8.35 µM | AID 651742, 2012 | hit rate 14% among 5,600;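 active = mean signal decrease across replicates above about 35% based on untreated-well scatter, with enough replicates individually passing, limit read from the data; inconclusive = no rule stated though some were filed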;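 also: 0% = median of neutral control wells and 100% = median of positive control wells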
NIH3T3 tox 2 – NIH/3T3 fibroblast cytotoxicity, confirmation, cytotoxicity control, cell-based, cherry-pick, single point, set 2. hit rate 56% among 5,600. NIH/3T3 viability, CellTiter-Glo ATP luminescence, 90 h. inhibition, % at 24.9 µM. shares compounds with T cruzi growth-1. AID 651744, 2012;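 active = mean loss of cell viability signal at or above a set limit, and enough replicates individually reaching it; inconclusive = meets only the mean limit or only the replicate share; inactive = meets neither condition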;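 also: 0% = median of neutral control wells and 100% = median of positive control wells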
* = called active by the depositor; ? = inconclusive; . = no result shown. Rows were chosen to be rich in hits. Some 6.8% of all compounds tested hit in one or more screens of this group.

SMILES	C diff HTS	T cruzi growth-1	Pf Dd2 growth	T cruzi growth-2	T cruzi growth-3	3T3 cytotox	NIH3T3 tox 2
CN(C)C(=O)c1cccc(-c2ccc3c(c2)[C@@H]2[C@@H](CCN2C(=O)C2CC2)[C@H](CO)N3)c1	-1.5	68.4	-23.1	.	.	.	.
C/C=C/c1ccc([C@@H]2[C@@H](C#N)N(S(=O)(=O)c3cccc(F)c3)[C@@H]2CO)cc1	0.8	107.1*	-34.7	81.6	45.8	11.1	25.2*
COc1ccc(S(=O)(=O)N(C)C[C@@H]2Oc3cc(C#CC4CC4)ccc3S(=O)(=O)N([C@@H](C)CO)C[C@@H]2C)cc1	9.3	109.8*	-53.3	103.8*	100.9*	-19.2	26.9*
C[C@@H]1CN([C@H](C)CO)C(=O)c2cccc(NC(=O)c3ccc(-c4nccs4)cc3)c2O[C@@H]1CN(C)Cc1ccc(C(F)(F)F)cc1	.	106.1	-46.3	.	.	.	.
C[C@H](CO)N1C[C@H](C)[C@H](CN(C)S(=O)(=O)c2ccccc2C#N)OCc2ccccc2-c2c(n(C)c3ccccc23)C1=O	-2.9	108.5*	-42.6	?	58.9	15.7	46.2*
Cn1cnc(S(=O)(=O)N2CCCCN3[C@H](CO)[C@@H](c4ccc(-c5ccccc5)cc4)[C@@H]3C2)c1	-5.7	99.6*	25.6	65.2	-2.4	11.3	27.6*
COc1ccc(S(=O)(=O)N(C)C[C@@H]2Oc3ccc(NC(=O)CCCN(C)C)cc3C(=O)N([C@@H](C)CO)C[C@@H]2C)cc1	5.6	.	8.5	.	.	.	.
C[C@@H]1CN([C@@H](C)CO)S(=O)(=O)c2ccc(-c3ccccc3)cc2O[C@@H]1CN(C)Cc1cccnc1	-5.5	90.4	-11.9	.	.	.	.
C[C@H]1CN([C@@H](C)CO)C(=O)c2cccc(NC(=O)Nc3ccc(C(F)(F)F)cc3)c2O[C@H]1CN(C)C(=O)Nc1cccc2ccccc12	1.8	100.6*	-38.5	93.3	112.5*	62.6*	105.0*
CC(C)C#Cc1ccc2c(c1)O[C@H](CN(C)Cc1cncnc1)[C@@H](C)CN([C@@H](C)CO)S2(=O)=O	-5.5	91.1	-29.0	.	.	.	.
C[C@@H]1CCCCO[C@@H](CN(C)Cc2ccc(C(=O)O)cc2)[C@@H](C)CN([C@H](C)CO)C(=O)c2cc(NS(=O)(=O)c3ccccc3)ccc2O1	-4.3	-17.9	22.0	.	.	.	.
CCCN(C)C[C@H]1Oc2ncc(C#CCN(C)C)cc2C(=O)N([C@@H](C)CO)C[C@H]1C	5.9	-6.6	9.6	.	.	.	.
CCCNC(=O)N1C[C@H](O)COC[C@H]2O[C@@H](CC(=O)N3CCOCC3)CC[C@@H]21	.	4.3	2.5	.	.	.	.
COCC#Cc1ccc2c(c1)O[C@@H](CN(C)Cc1ccccc1)[C@H](C)CN([C@@H](C)CO)S2(=O)=O	6.4	101.0*	-70.2	84.7	64.3	51.6*	99.4*
CCC(=O)Nc1ccc2c(c1)C(=O)N(C)[C@H]1CC[C@H](CC(=O)NCc3ccccc3)O[C@H]1CO2	-8.3	-27.6	17.4	.	.	.	.
CCCNC(=O)N1C[C@H](O)COC[C@@H]2O[C@H](CC(=O)N[C@H]3CCN(Cc4ccccc4)C3)CC[C@H]21	5.0	43.3	.	.	.	.	.
COCC(=O)N1CC[C@H]2[C@H](CO)Nc3ccc(-c4ccc(C#N)cc4)cc3[C@H]21	-2.6	73.8	-22.0	.	.	.	.
C[C@@H]1CN([C@@H](C)CO)S(=O)(=O)c2ccc(-c3ccccc3F)cc2O[C@@H]1CN(C)Cc1ccncc1	-17.3	100.3*	-5.0	?	83.4	29.0	46.8*
O=C(C[C@H]1C[C@@H]2c3cc(NC(=O)C4CCOCC4)ccc3O[C@@H]2[C@H](CO)O1)NCc1cccc(F)c1	-1.5	38.6	0.4	.	.	.	.
C[C@H]1CN([C@@H](C)CO)C(=O)c2cccc(NC(=O)Nc3cccc4ccccc34)c2O[C@H]1CN(C)C(=O)Nc1ccccc1	-6.7	102.0*	-12.1	?	64.6	-16.7	7.5
